# Screening data from PubChem.
# Hits are enriched below; roughly 4.4% of the tested compounds scored in any of these assays.
# tim10-1 inh: growth inhibitors of tim10-1 mutant yeast, primary screen, luminescence, uHTS. S. cerevisiae tim10-1 ts strain growth, BacTiter-Glo, 24 h. inhibition, % at 20 µM. hit rate 2.2% among 330,000;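 active = inhibition of at least 40%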;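 note: mutant grown at 25 °C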
# SKKanGAS inh: S. pyogenes SKKanGAS growth inhibitors in kanamycin, primary screen, streptokinase expression inhibitor project, SKKanGAS strain, BacTiter-Glo luminescence. inhibition, % at 7.5 µM. hit rate 1.3% among 300,000. 6 h. AID 1662, 2009;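 active = mean replicate score, as percent of positive control median, at least 50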;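 note: strain carries kanamycin resistance gene driven by streptokinase promoter and grows in 40 µg/ml kanamycin; loss of luminescence reflects streptokinase promoter inhibition or plain growth inhibition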
# TIM10 inh: growth inhibitors of isogenic TIM10 control yeast, primary screen, counter-screen for tim10-1 yeast inhibitor project, luminescence, uHTS | S. cerevisiae TIM10 strain growth, BacTiter-Glo luminescence, 24 h | inhibition, % at 10 µM | hit rate 1.4% among 330,000;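 active = inhibition of 40% or more at the single tested concentration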;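 note: wild-type TIM10 isogenic control strain grown at permissive 25 °C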
# tim23-1 inh: growth inhibitors of tim23-1 mutant yeast, primary screen, luminescence, uHTS. S. cerevisiae tim23-1 growth, BacTiter-Glo luminescence, 24 h. inhibition, % at 20 µM. hit rate 1.3% among 330,000;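 active = growth inhibition of the mutant yeast at or above 50%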;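 note: temperature-sensitive mutant grown at 25 °C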
# PfHsp90 set2: growth inhibition of PfHsp90-expressing yeast, primary screen, antimalarial PfHsp90 inhibitor project, S. cerevisiae, BacTiter-Glo luminescence, single point, set 2; inhibition, % at 9.4 µM; BacTiter-Glo ATP, 48 h; yeast lacking PDR1 and PDR3 efflux regulators; AID 504621, 2011; hit rate 0.32% among 310,000;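 active = every replicate shows inhibition above about 80%, whatever the replicate mean, limit read from the data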
# tim10-1 conf: growth inhibitors of tim10-1 mutant yeast, confirmation, single concentration, luminescence, S. cerevisiae | shares compounds with tim10-1 inh | S. cerevisiae tim10-1 ts strain growth, BacTiter-Glo, 24 h | inhibition, % at 20 µM | hit rate 56% among 7,400 | AID 463213, 2010;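 active = inhibition of yeast growth at or above a set limit in either of two repeat tests at 20 µM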;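 note: tim10-1 mutant grown at permissive 25 °C to find synthetic lethal compounds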
# TIM10 conf: growth inhibitors of wild-type TIM10 yeast, confirmation, counter-screen for tim10-1 synthetic lethality project, single concentration, luminescence, S. cerevisiae. inhibition, % at 10 µM. hit rate 63% among 4,600. shares compounds with TIM10 inh. S. cerevisiae tim10 strain growth, BacTiter-Glo luminescence, 24 h. AID 463215, 2010;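 active = inhibition of yeast growth at or above a set limit in either of two replicates at 10 µM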; note: this counterscreen used the strain with wild-type TIM10
# tim23-1 confirm: tim23-1 mutant yeast growth inhibitors, confirmation, luminescence, single concentration; inhibition, % at 20 µM; S. cerevisiae tim23-1 growth, BacTiter-Glo luminescence, 24 h; hit rate 83% among 4,400; shares compounds with tim23-1 inh;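 active = inhibition above about 39% in either of two replicate wells at 20 µM, limit read from the data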;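 note: temperature-sensitive tim23-1 mutant grown at 25 °C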
# A number is an active result; i = inactive; nt = no result shown.
SMILES,tim10-1 inh,SKKanGAS inh,TIM10 inh,tim23-1 inh,PfHsp90 set2,tim10-1 conf,TIM10 conf,tim23-1 confirm
CC(C)(C)OC(=O)N[C@H](C(=O)OC(C)(C)C)c1ccc2ccccc2c1,i,nt,i,i,i,nt,nt,nt
CN(C)CCNc1ccc2ncn3c4ccc(O)cc4c(=O)c1c23,nt,nt,nt,nt,i,nt,nt,nt
CCOCc1c(C(=O)OCC(=O)NCc2ccc(F)cc2)oc2ccccc12,i,nt,i,i,i,nt,nt,nt
COc1ccc(Cl)cc1NS(=O)(=O)c1cccc(C(=O)NC2CC2)c1,i,nt,i,i,i,nt,nt,nt
COc1ccc(-c2cc3nc4n(c(=O)c3s2)CCC4)cc1,58,99,70,58,i,54,76,55
CC(/C=N/n1c(COc2ccccc2)n[nH]c1=S)=C\c1ccccc1,43,i,i,51,i,i,nt,50
CCCCN1C(=O)C(=Nc2cccc3cnccc23)c2ccccc21,45,i,42,71,i,46,35,67
CCCCn1c(N)c(N(CCC(C)C)C(=O)c2ccc(N3CCCC3=O)cc2)c(=O)[nH]c1=O,i,i,i,i,i,nt,nt,nt
CC(C)Sc1nc2sccc2c(=O)n1-c1ccccc1,i,i,i,i,i,nt,nt,nt
COc1ccc(C(=O)Nc2ccccc2C(=O)N/N=C/c2ccco2)cc1,67,i,47,72,i,68,43,72
COc1ccc(C(=O)/C=C/Sc2nc3ccccc3o2)cc1,50,i,i,75,i,38,nt,66
O=C(/C=C/c1cccs1)NC(=S)NNC(=O)c1ccccc1O,44,79,42,64,i,i,42,66
CCN(C(=O)CSc1nnc(C)n1-c1ccccc1)C1CCS(=O)(=O)C1 (stereo not drawn),i,i,i,i,i,nt,nt,nt
c1ccc(-n2cnc3cc(NCc4cccs4)ccc32)cc1,46,i,52,51,i,33,46,70
Cc1cc(C)c(C#N)c(N2CCOCC2)n1,i,i,i,i,i,nt,nt,nt
Oc1ccc2ccccc2c1C1Nc2cccc3cccc(c23)N1,57,i,50,50,i,58,44,69
CCCCC(CC)CN=C(N)NC(N)=NCCCCCCN=C(N)NC(N)=NCC(CC)CCCC (stereo not drawn),96,nt,94,88,110,95,96,84
COc1ccc(C(=O)Nc2ccc(Cl)c(Cl)c2)c(OC)n1,i,i,i,i,i,nt,nt,nt
COc1ccc2nc(C)cc(N/N=C/c3cccc(OC)c3O)c2c1,i,i,i,i,i,nt,nt,nt
CC(C)(C)c1cc(C(=O)CCN2CCOCC2)cc(C(C)(C)C)c1O,77.5,i,76.3,73.7,i,76.1,79.8,56.5
CCCCCC(=O)NNC(=S)NC(=O)c1ccccc1[N+](=O)[O-],43.0,i,i,i,nt,i,nt,nt
Cc1cccc(CS(=O)(=O)Cc2ccc(C(=O)NC3CCCCCC3)o2)c1,i,i,i,i,i,nt,nt,nt
Cc1cc2n(n1)SC(Nc1ccc(F)cc1)N2 (stereo not drawn),i,i,i,i,i,nt,nt,nt
CC(C)c1c(C(=O)N/N=C/c2ccc(OCc3ccccc3)cc2)nnn1-c1nonc1N,i,i,i,i,i,nt,nt,nt
COc1cccc(/C=N/NC(=O)NC23CC4CC(CC(C4)C2)C3)c1O,52,97,42,52,nt,i,39,47
SMILES,tim10-1 inh,SKKanGAS inh,TIM10 inh,tim23-1 inh,PfHsp90 set2,tim10-1 conf,TIM10 conf,tim23-1 confirm
Cc1c(Cl)cccc1NC(=O)Nc1cc(C(C)(C)C)on1,59,i,i,59,i,26,nt,45
Cc1ccc(C(=O)OCC(=O)N(C)c2ccccc2)c(C)c1,57,i,i,52,i,50,nt,46
O=S(=O)(Nc1ccc(-c2nc3ccccc3o2)cc1)c1ccccc1,47,i,52,61,i,40,36,53
O=C(COc1ccc(S(=O)(=O)N2CCCC2)cc1)Nc1ccc(F)cc1,i,i,i,i,i,nt,nt,nt
CC(NC(=O)c1cccc(S(=O)(=O)N2CCN(C)CC2)c1)c1ccc(Cl)cc1Cl (stereo not drawn),i,i,i,i,i,nt,nt,nt
Cc1ccc(/C=C/C(=O)NC2CCCCCCC2)o1,55,i,46,52,i,57,38,58
CCN1C[C@@H]2[C@@H]3C(=O)N(C)C(=O)[C@@H]3[C@](C)(C1=O)N2C(=O)c1ccc(Cl)c(Cl)c1,nt,nt,nt,nt,i,nt,nt,nt
Cc1ccc(C(C[N+](=O)[O-])c2c(C)[nH]n(-c3ccccc3)c2=O)cc1 (stereo not drawn),42,i,i,75,i,i,nt,61
CC#CC(=O)N1CCC(CO)(CCc2ccccc2)CC1,i,i,i,i,i,nt,nt,nt
O=C1C2C(C(=O)N1/N=C/c1ccc([N+](=O)[O-])o1)C1C=CC2C12CC2 (stereo not drawn),57,i,43,64,i,50,i,62
CC(=O)Nc1ccc2nc(-c3ccco3)[nH]c2c1,i,i,i,i,i,nt,nt,nt
CCC1=C(c2ccc(OC)cc2)CCC(C(=O)O)C1C (stereo not drawn),nt,nt,nt,nt,i,nt,nt,nt
COc1ccc(CCNC(=S)NC(=O)c2ccccc2)cc1OC,48,i,53,56,i,39,31,44
COc1ccccc1C(=O)NC(=O)CSc1nnnn1C,i,nt,i,i,i,nt,nt,nt
O=[N+]([O-])c1nn(-c2ccc3c(c2)OCCO3)n(O)c1=NC1CCCCCC1,52.8,i,55.3,56.4,i,56.3,45.4,48.5
Nc1ncnc2c1C1(CCCCC1)Cc1ccccc1-2,42,i,i,50,i,i,nt,i
O=C(COc1ccc(Br)cc1CO)Nc1ccc(S(=O)(=O)N2CCCCC2)cc1,40,nt,i,53,i,50,nt,61
CCCCOC(=O)Sc1nc2ccccc2o1,49,i,64,74,i,49,43,44
Cc1ccc2cccc(NC(=S)NC(=O)c3ccn(C)n3)c2n1,41,i,48,i,i,i,45,nt
CC(=O)Oc1ccc2ccc3ccc(C(C)=O)cc3c2c1,nt,nt,nt,nt,i,nt,nt,nt
C/C(=N\NC(=S)Nc1cccc(C)c1)c1ccccc1,51,i,60,51,i,50,i,52
N#C/C(=C\c1cccc(Oc2ccccc2)c1)C(=O)N1CCOCC1,81,i,82,80,100,80,78,76
Cc1noc2ncnc(Sc3ccc(Br)cc3)c12,54,i,i,65,i,74,nt,68
